# This is a sample that favours compounds with a hit; in the whole collection about 2.8% have one here.
# MBNL1-CUG inh – inhibitors of human MBNL1 binding to CUG repeat RNA | Q9NR56 | TR-FRET MBNL1-His/biotin-(CUG)12 binding, 665/545 ratio | Potency, µM (highest dose often 57.5 µM), inactives show at the top dose activity change, negative = inhibition, actives largely listed as inhibitors | 0.036% of 280,000 active | AID 2675; active = well fitted inhibition curve with a large enough effect in the signal ratio, with a control signal flat, not every such curve was filed as active; inconclusive = small, poorly fitted or top-dose-only effect, or effect the other way, or a change in a side signal; inactive = no such curve, though single readings can be large or run the other way; the % refers to the signal ratio; also: potency is read from the fitted curve at half-maximal effect; % is scaled to controls: 0 for no effect and ±100 for the full control effect
# Target sequence (Q9NR56 whole entry, looked up): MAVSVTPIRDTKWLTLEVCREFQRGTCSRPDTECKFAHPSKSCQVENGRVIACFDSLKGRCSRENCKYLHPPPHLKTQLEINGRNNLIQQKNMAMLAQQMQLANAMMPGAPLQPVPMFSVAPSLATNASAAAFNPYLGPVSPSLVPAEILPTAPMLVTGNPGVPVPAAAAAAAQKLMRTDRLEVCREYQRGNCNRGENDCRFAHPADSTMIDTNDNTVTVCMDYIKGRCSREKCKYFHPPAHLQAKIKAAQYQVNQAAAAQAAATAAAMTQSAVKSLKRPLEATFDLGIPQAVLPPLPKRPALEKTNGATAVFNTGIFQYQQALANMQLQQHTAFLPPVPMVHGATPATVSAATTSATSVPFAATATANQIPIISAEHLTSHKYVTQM
#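 TR-FRET readout: Ex 340 nm, 665/545 nm emission ratio, normalized to buffer-only (basal) and MBNL1-(CUG)12 controls. Complex of MBNL1-His with Biotin-(CUG)12, compounds 92 nM–58 uM, incubated 60 min at room temperature.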
# DRD3 antagonist – blocks the human D3 dopamine receptor. 2.5% of 360,000 active. AID 652054. max response, negative = inhibition, %. D3R cells, DiscoveRx beta-arrestin luminescence, antagonist mode; active compounds read low; in the data active = max response below about -50%; inconclusive = no clear call, values can overlap the other calls; also: % is scaled to controls: 0 for no effect and ±100 for the full control effect
#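 Cells expressing the human receptor were seeded at 1500 cells/well, incubated overnight at 37 degrees C in 5% CO2, then exposed to library compounds with dopamine controls for 90 minutes at 37 degrees C before luminescent detection.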
# Integrin act MD – activates integrin-mediated alleviation for muscular dystrophy; 0.064% of 350,000 active; alpha7betagal myoblasts, beta-gal FDG fluorescence, 48 h; Potency, µM (doses to about 38.3 µM), for inactives: at the top dose activation, hits mostly activators;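 also: potency is read from the fitted curve at half-maximal effect; 100% = response of the positive control SU9516; nearly all actives have a fitted effect of over 60% in size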
#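 alpha7betagal+/- myoblasts (passage 13, 250/well) treated 48 h at 37C with compounds at 1:260 dilution of DMSO stock. Lysed, then beta-galactosidase activity read as FDG fluorescence (ex 480/em 540) after 30 min, with pre-read for autofluorescence.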
# PTHR1 ag – PTHR1 (human) receptor agonism | AID 743266 | HEK293 GP2 PTHR1 cells, GloSensor cAMP luminescence, 1 h | 0.075% of 410,000 active | Potency, µM (highest dose often 115 µM), inactives show at the highest dose activation, usual class: activators; also: potency is read from the fitted curve at half-maximal effect; nearly all actives have a fitted effect of over 55% in size
#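 HEK-293-derived GP2 cells expressing PTHR1 and a GloSensor cAMP reporter, 3,000/well, plated overnight, given luciferin plus IBMX (each 0.5 mM as added) for 1 h at 37 °C, then compound for 1 h at 37 °C. Luminescence was read after 15 min at room temperature.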
# DRD3 agonist – activates the human D3 dopamine receptor; P35462; D3R DiscoveRx beta-arrestin cells, luminescence, 90 min; max activation, %; 0.58% of 410,000 active; in the data active = max activation above about 30%; also: 0% is about no effect
#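 Agonist-mode cell screen: cells plated at 1500/well and incubated overnight at 37 °C, then exposed to library compounds for 90 min at 37 °C. Detection reagent was added for 30–60 min at room temperature, and luminescence was read.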
# CBFb-RUNX1 inh – CBF-beta/RUNX1 interaction disruption; Potency, µM (highest dose often 59.8 µM), for inactives: top-dose activity, negative = inhibition, usual class: inhibitors; Q01196+Q13951; 230,000 tested, under 10 active; AlphaScreen CBFb-His/RUNX1-biotin binding, biochemical; also: % of control where 0% means no effect
#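 CBFb-His/RUNX1-biotin, 30 nM each, preincubated 20 min RT; compound 15 min RT; Ni + streptavidin beads 50 ng each, 90 min RT; AlphaScreen read.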
# * marks the source's active call; other numbers are inactive results; i = inactive; ? = inconclusive; . = no result given; ! = a repeat was not active; [ ] = another dose, or the depositor's remark. Unless noted, calls follow the shape of the dose curve; as a rule, active = well fitted curve in the direction sought with a large enough effect; inconclusive = small, poorly fitted or top-dose-only effect, or another doubt; inactive = no such curve, though single readings can be large; an effect the other way counts as inactive or inconclusive.
SMILES,MBNL1-CUG inh,DRD3 antagonist,Integrin act MD,PTHR1 ag,DRD3 agonist,CBFb-RUNX1 inh
CCCNC(=O)C(Cc1ccccc1)NC(=O)c1ccc(-c2ccccc2)cc1 (stereo not drawn),.,-3,17%,i,6,.
O=C1O[C@@H](c2ccccc2)C[C@@H](O)[C@H](O)CCCc2ccccc21,.,-55*,.,20%,-13,.
CSCCC(=O)N(C)CC1CCN(CCc2cccc(C(F)(F)F)c2)CC1,-4%,-7,10%,-4%,-16,.
Cc1[nH]n(-c2ccccc2)c(=O)c1Sc1ccc(Cl)cc1,3%,-16,11%,-30%,-1,-2%
O=c1c2cc(NC(=S)NCCCN3CCC(Cc4ccccc4)CC3)ccc2nc2n1CCCCC2,-3%,-94*,-31%,-30%,-17,-16%
CS(=O)(=O)c1ncc(Cl)c(C(=O)Nc2ccc(N3CCOCC3)cc2)n1,?,-78*,-53%,-31%[57.5 µM],-29,-21%
O=c1c2sc3ccccc3c2n(Cc2ccccc2)c(=O)n1CCc1ccccc1,.,.,.,-34%,1,.
CC(C)=CCC[C@H](C)C[C@@H]1Cc2[nH]c(=S)[nH]c(=O)c2[C@@H](c2ccc(F)cc2)O1,.,-55*,.,-23%,-3,.
Cc1cc(N=Nc2ccc(C)c(N=Nc3cc(C)c(N)cc3N)c2)c(N)cc1N,?,-3,-19%,-31%,-2,-27%
CNC(=O)c1nnsc1S(=O)(=O)c1ccc(Cl)cc1,0%,-110*,-55%,-28%,-19,-3%
O=C(Cn1nc(Cc2cccnc2)c2ccccc2c1=O)Nc1ccc(F)c(Cl)c1,.,.,.,-28%,39*,.
Cc1ccc(CCNC(=O)C2CCC(=O)N2CCc2ccccc2)cc1 (stereo not drawn),-1%,-15,2%,-1%,6,.
CC1(C(=O)Nc2ccc(Cl)c(Cl)c2)CCN1C(=O)CC(c1ccccc1)c1ccccc1 (stereo not drawn),.,-19,.,i,-8,.
CCOc1ccc(OCC(=O)NCCS(=O)(=O)N2CCN(c3ccc(F)cc3)CC2)cc1,1%,17,17%,-36%,38*!,.
Cc1ccc(NC(=O)CCCCCC2NC(=O)NC2C)cc1 (stereo not drawn),0.045µM*,-16,25%,i,2,.
Cc1cc(F)ccc1N1CCC(N2CCN(C(C)C)C(CCO)C2)CC1 (stereo not drawn),-14%,-53*,-40%,i,-16,16%
O=Nc1c(O)n(Cc2ccc(Cl)cc2Cl)c2ccccc12,10%,-92*,-25%,-19%,1,-8%
CCOC(=O)C1CCCN(CCC(=O)Nc2ccc(Br)cc2)C1 (stereo not drawn),5%,-50*,-2%,-12%,-16,.
CCN(CC)CCOC(=O)c1ccc(NC(=O)CCCN2C(=O)S/C(=C/c3ccc(OC)cc3)C2=S)cc1,?,-83*,-64%,i,-19,.
COc1cc([N+](=O)[O-])cc(/C=N/NC(=O)c2ccc(C)nc2)c1O,.,?,14%,-1%,-11,?
CCOC(=O)/C=C(\C)Sc1cc(=O)oc2ccccc12,?,-25,-28%,-9%[57.5 µM],0,3%
COc1ccc(S(N)(=O)=O)cc1C(=O)OCC(=O)N1CC(=O)Nc2ccccc21,.,-19,-28%,i,7,.
CSc1ccc(S(=O)(=O)Nc2ccc(F)cc2)cc1,1%,-27,9%,-16%[57.5 µM],-6,10%
Cc1cc(C)cc(N=Cc2[nH]c3ccc(Br)c(Cl)c3c2O)c1,-8%,?,-45%,-18%,-4,2%
COc1ccc(CCNC(=O)CNS(=O)(=O)c2ccc(F)c(Cl)c2)cc1OC,1%,-16,-20%,-18%,0,.

# Compound activity (PubChem BioAssay)
